A1 inh: inhibitors of the anti-apoptotic protein A1, read as caspase activation | MEF A1-2A-BIM cells, Caspase-Glo 3/7 luminescence, 3 h; percent of clofoctol response, vehicle zero | caspase activation, % (no concentration beside the values) | 0.066% of 330,000 active | AID 2462;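 active means over half of replicate activation scores above 10%, or exactly half above 10 with the replicate mean above 10; inconclusive means replicate mean below 10 yet half the replicates above 10; inactive means over half of replicates below 10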
Beta2AR agonist: agonists of human beta-2 adrenergic receptor inducing internalization. P07550. Am2.2-beta2AR cells, FAP receptor internalization, flow cytometry. response, % (concentration not given with the values). 0.43% of 340,000 active. AID 504454;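 active means response above a set limit, near 3 SD of response in nonfluorescent compounds, cut at about 42% in these data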
DYRK1A inh: blocks rat Dyrk1A kinase activity | Q63470 | ADP-Glo luminescence, NFATc1 peptide | inhibition, % at 12.5 µM | 0.43% of 310,000 active; in the data active means inhibition above about 50%
dFosB act-1: enhances mouse delta FosB homodimer DNA binding. P13346. purified delta FosB, TAMRA-CDK5 oligo fluorescence polarization; percent of positive-control signal above neutral wells. activation, % at 25 µM. 0.99% of 340,000 active;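 active means mean activation above about 17%, with every replicate also reaching it, limit read from the data, passing the limit was not always enough; inconclusive means only one of the two conditions met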
Target sequence (P13346 whole entry, looked up): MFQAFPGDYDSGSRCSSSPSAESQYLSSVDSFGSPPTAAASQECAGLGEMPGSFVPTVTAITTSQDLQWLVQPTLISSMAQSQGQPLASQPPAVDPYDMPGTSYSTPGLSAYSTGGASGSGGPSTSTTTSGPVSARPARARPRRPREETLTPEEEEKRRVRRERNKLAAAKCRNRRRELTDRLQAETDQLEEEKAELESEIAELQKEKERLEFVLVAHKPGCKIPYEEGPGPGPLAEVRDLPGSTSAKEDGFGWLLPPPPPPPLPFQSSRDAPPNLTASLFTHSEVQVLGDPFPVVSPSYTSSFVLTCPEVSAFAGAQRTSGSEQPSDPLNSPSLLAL
dFosB act-2: enhances mouse delta FosB homodimer binding to DNA; shares compounds with dFosB act-1; purified delta FosB, TAMRA-CDK5 oligo fluorescence polarization; normalised: neutral wells 0, positive control 100; activation, % at 24.9 µM; 2,400 tested, under 10 active;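 active means highest replicate activation at or above 34% and every replicate reaching that threshold; inconclusive means meets only one of the two criteria; inactive means meets neither criterion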;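 further: higher polarization means more probe DNA bound by delta FosB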
ADP-Glo artifact: interferes with ADP-Glo luciferase readout without Dyrk1A. shares compounds with DYRK1A inh. 1,300 tested, under 10 active. AID 588348. AC50, µM (series often up to 12 µM). ADP-Glo luciferase artifact assay, no Dyrk1A, luminescence;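 active means fitted half-maximal dose AC50 no more than ten times the top valid tested dose, with luminescence dropping as dose rises; inconclusive means poor fit, or flat fit with 30 to 70% inhibition; inactive means the rest, signal increases included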
Beta2AR ag CP1: human beta-2 adrenergic receptor agonism, cherry pick. shares compounds with Beta2AR agonist. Am2.2-beta2AR cells, FAP surface receptor, flow cytometry; stronger effect = lower value. percent response (surface receptor), % at 10 µM. 25% of 1,100 active;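 active means surface receptor percent response at or below 58%, roughly 3 SD from nonfluorescent compounds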
FAP fluor counter: flagged in Am2.2 fluorescence counterscreen for beta-2AR agonists; calls only at 10 µM; Am2.2 cells, FAP fluorogen flow cytometry; stronger effect = lower value; shares compounds with Beta2AR agonist; AID 588765; 1,100 tested, under 10 active;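 active means percent response below a set limit in fluorescence channel 1 and below 50% in channel 8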
Hits are given with their value; . = inactive; ? = inconclusive; / = no result given; ! = repeats disagree. Shown are actives, neighbours in structure and some others; about 1.6% of the full set was active somewhere.

SMILES	A1 inh	Beta2AR agonist	DYRK1A inh	dFosB act-1	others
CC1=NCCc2c1[nH]c1cc(O)ccc21	.	.	79	.	ADP-Glo artifact=.
Cc1[nH]nc2ccc(-c3cncc(OC[C@@H](N)Cc4c[nH]c5ccccc45)c3)cc12	/	.	92	.	ADP-Glo artifact=.
COc1cccc2c1N=C1CCCC3CN(C(C)=O)CCC123 (stereo not given)	/	.	.	.
N#CC(C#N)=Cc1ccc(N2CCOCC2)cc1	.	.	.	.
COCCO[C@H]1CCC2C3CC=C4C[C@@H](O)CC[C@]4(C)C3CC[C@@]21C (stereo not given in full)	?	.	.	.
O=c1[nH]c(=O)n(-c2cccc(F)c2)c(O)c1/C=C1\C=Nc2ccccc21	.	44	.	.
N#C/C(=C\c1ccc(O)cc1)C(=O)O (tested in a mixture with another compound)	/	.	79	.	ADP-Glo artifact=.
Nc1nc(N)c2cnnn2n1	/	.	.	.
C/C1=C\[C@@H](C)C/C=C/[C@H]2[C@@H]3O[C@]3(C)[C@@H](C)[C@H]3[C@H](Cc4c[nH]c5ccccc45)NC(=O)[C@]32C(=O)/C=C/C(=O)[C@@H]1O	11	72	.	.
CCC1CN1P(=O)(Oc1ccc(Cl)cc1)N1CC1CC (stereo not given)	/	.	.	.
N#CC1=C(N)Oc2c(c(=O)oc3ccccc23)C1c1ccncc1 (stereo not given)	.	.	.	.
COc1ccc2cc(C(=O)C3CCCN(C4CCOCC4)C3)ccc2c1 (stereo not given)	.	.	.	.
OC12ONC(c3ccccn3)C1N1CCC2CC1 (stereo not given)	.	.	.	.	Beta2AR ag CP1=.;FAP fluor counter=.
COc1ccc2c3c([nH]c2c1)C(C)=NCC3	.	.	86	.	ADP-Glo artifact=.
COc1ccc(OC)c(NC2=NCCS2)c1	.	.	.	.
COC(=O)C1=C(c2ccc(-c3ccccc3)c(F)c2)C[C@@H]2CC[C@H]1N2C(=O)NCCc1ccccc1	.	.	.	.
COC(=O)C1=C(c2ccc(F)cc2OCc2ccccc2)C[C@@H]2CC[C@H]1N2C(=O)NC1CC1	.	.	55	.	ADP-Glo artifact=.
Nc1cc(Cl)c2nonc2c1[N+](=O)[O-]	.	73	.	.
COc1ccc(OC)c([C@@H](O)[C@H](C)NC(C)(C)C)c1	.	.	.	.	Beta2AR ag CP1=.;FAP fluor counter=.
NC(=S)c1cn(C2OC(CO)C(O)C2O)c2ncnc(N)c12 (stereo not given)	.	.	95	.	ADP-Glo artifact=.
CCCC1(CCO)C(=O)NC(=S)NC1=O	/	.	.	.
O=C1CN=C(c2ccccc2)c2oc3ccc(Br)cc3c2N1	.	.	.	30	dFosB act-2=.
Cc1sc2ncnc(N3CCC(C(=O)Nc4ccc(C#N)c(Cl)c4)CC3)c2c1C	?	.	/	32	dFosB act-2=.
C1=NCCc2c1[nH]c1ccccc21	.	.	.	.
O=c1[nH]c(=O)n(-c2ccccc2)c(O)c1/C=C1/C(c2ccccc2)=Nc2ccccc21	.	.	61	.	ADP-Glo artifact=.
SMILES	A1 inh	Beta2AR agonist	DYRK1A inh	dFosB act-1	others
Cc1cccc(N=C2c3cc([N+](=O)[O-])ccc3-c3c2cc([N+](=O)[O-])cc3[N+](=O)[O-])c1	/	.	/	.
COc1ccc(-n2c(/C=C/c3ccc(O)cc3)nc3ccccc3c2=O)cc1	.	.	.	.
CC1CC2(O)c3nonc3CCC2N1O (stereo not given)	.	.	.	.
CC1C(c2ccccc2)OC(=O)N1C (stereo not given)	/	.	.	.
CCn1nc(/C=C/c2ccccc2)nc2c(=O)n(C)c(=O)nc1-2	/	68	50	.	ADP-Glo artifact=.
COc1cc2c(c(OC)c1OC)-c1ccc(OC)c(=O)cc1C(N)CC2 (stereo not given)	/	.	.	.
N#CC1c2ccccc2-n2nncc2CN1S(=O)(=O)c1cc(Cl)cc(Cl)c1 (stereo not given)	/	.	/	.
O=[N+]([O-])c1c(Cl)c(Cl)c(Cl)c(Cl)c1Cl	/	.	.	.
CCOc1ccc(C2C(C#N)=C(N)Oc3c2c(=O)oc2ccccc32)cc1 (stereo not given)	/	.	.	21	dFosB act-2=.
C[C@]12CC[C@H](O)CC1=CCC1C2CC[C@@]2(C)C1C[C@@H](O)[C@@H]2O (stereo not given in full)	.	.	.	.
O=c1c([N+](=O)[O-])cn(O)cc1[N+](=O)[O-]	/	.	.	.
COc1ccc(OC)c(C(O)C2CCCCN2)c1 (stereo not given)	.	.	.	.	Beta2AR ag CP1=.;FAP fluor counter=.
COc1ccc(OCC(=O)N2CCN(Cc3ccc4c(c3)OCO4)CC2)cc1	.	.	.	.
CC(=O)C1C(N2CC2)CC2C3CC=C4CC(O)CCC4(C)C3CCC21C (stereo not given)	/	.	/	36	dFosB act-2=.
COc1cc2c(cc1OC)-c1c3c(cc4c1[C@@H](C2)N(C)CC4)OCO3	.	.	66	.	ADP-Glo artifact=.
CCNCC(O)c1cccc(O)c1 (stereo not given)	.	.	.	.	Beta2AR ag CP1=.;FAP fluor counter=.
COc1ccc2c(c1)[nH]c1c(C)nccc12	.	.	.	.
C[N+]1(C)C2CC(OC(=O)C(CO)c3ccccc3)CC1C1OC12 (stereo not given)	.	.	.	.
COc1ccc(CN2Cc3cnnn3-c3ccccc3C2C)cc1 (stereo not given)	/	.	/	.
CC1CN(O)C2CCc3nonc3C12O (stereo not given)	.	.	.	16
CC/C(=C(\c1ccccc1)c1ccc(OCCN(C)C)cc1)c1ccccc1	.	.	.	24!	dFosB act-2=.
O=c1[nH]c(=S)[nH]c(O)c1N=Nc1ccc(S(=O)(=O)N2CCc3ccccc32)cc1	.	.	.	29	dFosB act-2=.
COC(=O)C1=C(c2ccc(F)cc2OCc2ccccc2)C[C@@H]2CC[C@H]1N2C(=O)N1CCCC1	.	.	.	.
COc1c(C)cc(C(=O)C2CCCN(C3CCOCC3)C2)cc1C (stereo not given)	.	58	.	.	Beta2AR ag CP1=.;FAP fluor counter=.
CN(C)CCN(C(=O)COc1ccc(Cl)cc1)c1nc2cc3c(cc2s1)OCO3	.	.	.	24	dFosB act-2=.
CC(=O)OC[C@]12CCC(C)=C[C@H]1O[C@@H]1[C@H](O)[C@@H](OC(C)=O)[C@@]2(C)[C@]12CO2	.	103	.	.
